Experimental data taken from PubChem BioAssay AID1030 (National Center for Advancing Translational Sciences (NCATS), 2008).
Among all 220,000 compounds or so, about 16,000 (7.3%) were called active. Inconclusive results (about 25%) are left out. The call rests on the fitted dose curve; in most records, active means well fitted inhibition curve with a large enough effect (not every such curve was filed as active); inconclusive means small, poorly fitted or top-dose-only effect, or another doubt; inactive means no such curve, though single readings can be large or run the other way. The entries come from a sample that favours actives as a whole. Where a call stands in place of a potency, no number is given.

molecular target: Aldehyde dehydrogenase 1A1 (Homo sapiens) (UniProt P00352); assay: qHTS Assay for Inhibitors of Aldehyde Dehydrogenase 1 (ALDH1A1); conditions: Purified ALDH1A1, NADH fluorescence, propionaldehyde substrate; series mostly up to 75.3 µM
Potency means the concentration at half of the fitted maximal effect.

Aldehyde dehydrogenase 1A1 (Homo sapiens), sequence (P00352 whole entry, looked up): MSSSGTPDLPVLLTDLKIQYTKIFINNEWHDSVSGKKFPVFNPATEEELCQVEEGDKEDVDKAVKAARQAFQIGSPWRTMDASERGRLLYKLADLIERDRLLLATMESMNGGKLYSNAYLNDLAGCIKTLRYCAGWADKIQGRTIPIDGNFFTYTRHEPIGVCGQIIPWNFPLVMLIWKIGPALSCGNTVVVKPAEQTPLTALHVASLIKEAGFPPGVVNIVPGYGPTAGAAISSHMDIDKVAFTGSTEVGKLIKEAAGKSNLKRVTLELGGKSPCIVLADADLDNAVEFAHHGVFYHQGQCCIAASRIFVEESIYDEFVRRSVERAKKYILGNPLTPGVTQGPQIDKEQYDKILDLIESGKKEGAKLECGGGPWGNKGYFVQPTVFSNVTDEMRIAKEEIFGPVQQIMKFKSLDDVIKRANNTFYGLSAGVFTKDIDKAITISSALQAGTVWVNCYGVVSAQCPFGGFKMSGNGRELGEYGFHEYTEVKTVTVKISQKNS

Compound	Potency	activity, negative = inhibition
CC1CN/C(=C\C(=O)c2ccc(Br)cc2)C(=O)N1 (centres undefined)	inactive	
CN(C)CCOc1ccc(Cl)cc1C(C)(C)C	inactive	
OCCC1CN(Cc2ccc3nsnc3c2)CCN1C1CCCCC1 (centres undefined)	inactive	
Oc1ccccc1N1CCN(C(=S)NCc2ccccc2)CC1	inactive	
C=CCNC(=S)NNc1ncnc2sc3c(c12)CC(C)(C)OC3	1.41 µM (active)	
COC(=O)c1nn(-c2cccc(Cl)c2)ccc1=O	inactive	
Cn1c2ccccc2c(=O)c2c(O)cccc21	inactive	
Cc1cc(C)n(-c2nnc(N3CCN(c4ccccc4)CC3)nn2)n1	inactive	
Cc1cc(C)cc(C(=O)N(CCc2ccccc2)C2=CC3CCC(C2)N3C)c1 (centres undefined)	inactive	
CCOC(=O)c1sc(/N=C/C2=C(O)CC(C)(C)CC2=O)c(C(=O)OCC)c1C	11.2 µM (active)	
Cc1cc(CO)nn1-c1ccc([N+](=O)[O-])cc1	inactive	
CCCSc1ncccc1C(=O)O	inactive	
O=C(Cn1cnc([N+](=O)[O-])n1)NCCc1ccccc1	inactive	
CC1=NNC(=O)C1CCC(=O)N/N=C\c1ccc(Cl)c(Cl)c1 (centres undefined)	inactive	
CN(C)S(=O)(=O)c1ccc(NC(=O)COC(=O)c2n[nH]c3ccccc23)cc1	inactive	
NS(=O)(=O)c1ccc(NC(=O)/C=C/c2ccccc2Cl)cc1	inactive	
O=C(Oc1cccc(O)c1)C1CCCCC1	inactive	
Cc1ccc(Nc2c(F)c(F)c(F)c(F)c2C(=O)O)c(C)c1	inactive	
Cn1nc(C(F)(F)F)c2cc(C(=O)N3CCOCC3)sc21	inactive	
Cc1cc(NC(=O)CSc2nccn2-c2ccc([N+](=O)[O-])cc2)no1	inactive	
Fc1ccc(NC(=S)N2CCc3[nH]c4ccccc4c3C2)cc1	inactive	
CN1CCN(CC(=O)Nc2cccc([N+](=O)[O-])c2)CC1	inactive	
O=C(c1ccc(-n2cnnn2)cc1)N1CCN(C(c2ccccc2)c2ccccc2)CC1	inactive	
O=c1cc(N2CCCCC2)c(-c2ccccc2)nn1Cc1cccc(F)c1	inactive	
COCCCNC(=S)NNC(=O)C(O)(c1ccccc1)c1ccccc1	inactive	

Compound	Potency	activity, negative = inhibition
CCOC(=O)C1CCN(S(=O)(=O)c2cc(F)ccc2OC)CC1	inactive	
CCn1c(-c2cc(OC)ccc2OC)csc1=Nc1c(C)n(C)n(-c2ccccc2)c1=O	22.4 µM (active)	
O=C(NC1CC1)c1ccc(-c2ccccc2)cc1	inactive	
CC1CN(S(=O)(=O)c2ccc(C(=O)NN3CCN(C)CC3)cc2)CC(C)O1 (centres undefined)	inactive	
CCN(CC)CCNC(=O)C1c2ccccc2C(=O)N(C)C1c1cn(C)c2ccccc12 (centres undefined)	inactive	
Cc1cc(C)n(CCNC(=O)CC2C(=O)NCCN2Cc2ccc(C)o2)n1 (centres undefined)	inactive	
O=C(O)/C=C/C(=O)NNc1ccc([N+](=O)[O-])cc1	14.1 µM (active)	
O=C(Nc1ccc(N2CCN(C(=O)c3ccccc3)CC2)c(Cl)c1)c1cccnc1	inactive	
COc1ccc(N2CCN(C(=O)CSc3ncnc4c3cnn4-c3ccc(OC)cc3)CC2)cc1	inactive	
O=C(CN1C(=O)CC(c2ccccc2)S(=O)(=O)c2ccccc21)NC1CCCC1 (centres undefined)	inactive	
C=C(Cl)COC(=O)C1C2C=CC(C2)C1C(=O)O (centres undefined)	17.8 µM (active)	
CC(C)CCN1CCN(Cc2cn[nH]c2C2CCCCC2)CC1CCO (centres undefined)	inactive	
O=C(CCC(=O)NNc1nc2ccccc2c2nc(-c3ccccc3)nn12)NCCCN1CCCC1=O	inactive	
COc1ccc(C)cc1-n1nnnc1SCC(=O)c1cc(C)n(Cc2ccco2)c1C	15.8 µM (active)	
Cc1ccc(-c2noc(CSc3nnnn3-c3ccccc3)n2)cc1	7.08 µM (active)	
O=c1cc(-c2ccccc2)nc(N2CCCCC2)[nH]1	inactive	
COc1ccc(NC(=S)Nc2ccc(S(N)(=O)=O)cc2)c(C)c1	inactive	
Cc1ccc(Cl)cc1NC(=O)C1CCN(S(C)(=O)=O)CC1	inactive	
CC(=O)N1CCc2cc(S(=O)(=O)Nc3ccccc3N3CCN(C)CC3)ccc21	inactive	
O=C(O)C1C2C=CC(C2)C1C(=O)N1CCN(CCO)CC1 (centres undefined)	inactive	
CCN(CC)S(=O)(=O)c1ccc(N2CCOCC2)c(NC(=O)C2COc3ccccc3O2)c1 (centres undefined)	inactive	
O=C(CSc1nnnn1-c1ccc(O)cc1)N1N=C(c2ccc3ccccc3c2)CC1c1ccccc1 (centres undefined)	inactive	
COc1cccc(CNC(=O)c2n[nH]c3ccccc23)c1	inactive	
O=C(Nc1ccccc1)c1cc2ccccc2[nH]1	inactive	
COc1cccc([C@@H]2Oc3ccc(Br)cc3C(=O)[C@H]2OC(=O)NCc2ccc3c(c2)OCO3)c1	inactive	

Compound	Potency	activity, negative = inhibition
Cc1c(Cl)cccc1NC(=O)Nc1ccc(C(=O)N2CCCC2)cc1	20 µM (active)	
CCC(C)(C)NC(=O)/C=C/c1cc(OC)c(OC)c(S(=O)(=O)N2CCc3ccccc32)c1	inactive	
CN1CCN(CC#CCC2(O)c3ccccc3-c3ccccc32)CC1	inactive	
CC1CCN(S(=O)(=O)c2ccc3ncn(CC(=O)N(C)C4CCCCC4)c(=O)c3c2)CC1	inactive	
COC(=O)C(NC(=O)c1ccc(OC)cc1)(Nc1ncc(S(=O)(=O)c2ccc([N+](=O)[O-])cc2)s1)C(F)(F)F (centres undefined)	inactive	
O=C(O)c1ccn(COc2ccc(Br)cc2)n1	inactive	
CC1CCCCC1NC(=O)C1CCCN1S(=O)(=O)c1cccc2nsnc12 (centres undefined)	inactive	
CN1CC(c2ccccc2)C2(COc3ccccc3C2=O)C12C(=O)Nc1ccccc12 (centres undefined)	7.94 µM (active)	
COc1ccc(S(=O)(=O)NCC2CCCN(C(=O)c3occc3C)C2)cc1 (centres undefined)	4.47 µM (active)	
COc1cccc(NC(=O)NCc2ccc(F)cc2)c1	inactive	
COC(=O)C1=C(C(=O)OC)[C@@H]2N(C)c3ccccc3[C@@]23C[C@@H](C(=O)OC)N(S(=O)(=O)c2ccc(Br)cc2)C3=N1		6.9% [at 13.5 µM] (inactive)
Cc1ccc(OCc2n[nH]c(=S)n2-c2ccccc2)cc1	inactive	
CCOc1ccc(NC(=O)Nc2cc(C)ccc2OC)cc1	inactive	
CSc1nnc2c(n1)OC(c1ccsc1)N(C(C)=O)c1ccccc1-2 (centres undefined)	inactive	
O=C(Nc1ccc([N+](=O)[O-])cc1)C1(c2ccccc2)CCOCC1	inactive	
O=C(c1ccc(F)cc1)c1cn(Cc2ccc(F)cc2)c2cc3c(cc2c1=O)OCCO3	inactive	
O=[n+]1c2c(n([O-])c3cc(Br)ccc31)CCC2	31.6 µM (active)	
CNC(=S)N/N=C/c1cn(Cc2ccc(C)cc2)c2ccccc12	inactive	
COc1ccc(Nc2ncc(F)c(N3CCOCC3)n2)cc1	inactive	
CC(C)N(C(=O)c1ccc(-c2ccccc2F)cc1)C(C)C	inactive	
Cc1ccc(NC(=S)NCCN2CCOCC2)cc1	inactive	
O=C(NNC(=O)c1cnccc1C(F)(F)F)c1ccc(Cl)cc1	inactive	
CN(C)CCCSc1ccccc1NC(=O)/C=C/c1ccccc1	inactive	
CCn1c(COc2ccccc2)nnc1SCC(=O)NCc1ccco1	inactive	
C[C@H]1Cc2c(COc3ccccc3)nc3c(c2CO1)CN(C(=O)NCc1ccco1)CC3		-1.72% [at 13.5 µM] (inactive)

Compound	Potency	activity, negative = inhibition
CCOC(=O)C1=C(C)NC(=S)NC1c1cccs1 (centres undefined)	3.16 µM (active)	
Cn1c(=O)c2cc(S(=O)(=O)NCCC(=O)Nc3ccc(F)cc3F)ccc2n(C)c1=O	inactive	
O=C1N=C(N2CCOCC2)S/C1=C\C=C/c1ccccc1	inactive	
CSCCC(NS(=O)(=O)/C=C/c1ccccc1)C(=O)N1CCC(C)CC1 (centres undefined)	14.1 µM (active)	
COc1ccc(S(=O)(=O)N2CCC(C(=O)OCC(=O)c3ccccc3)CC2)cc1[N+](=O)[O-]	inactive	
CCCSc1nc2c(c(=O)n(C)c(=O)n2C)n1Cc1ccc(C)cc1	25.1 µM (active)	
Cc1ccc(Nc2nc(-c3sc(NC(=O)c4ccccc4)nc3C)cs2)cc1	20 µM (active)	
O=C(COC(=O)c1cc(S(=O)(=O)N2CCCCC2)ccc1Cl)NCc1ccco1	inactive	
COc1ccc(Cl)cc1NC(=O)CNc1ccccc1F	31.6 µM (active)	
Cn1c(=O)c2c(nc(N3CCCCCC3)n2CC(O)COc2ccc(Cl)cc2)n(C)c1=O (centres undefined)	11.2 µM (active)	
O=CN1CCN(C2CC(=O)N(c3ccc4c(c3)OCO4)C2=O)CC1 (centres undefined)	12.6 µM (active)	
CCc1nnc(NC(=O)CCN(c2ccc(C)cc2)S(=O)(=O)c2ccccc2)s1	inactive	
NS(=O)(=O)c1ccc(NC(=O)COC(=O)c2ccc(Cl)nc2)cc1	inactive	
Cc1nnsc1C(=O)N/N=C/c1cccc(C(F)(F)F)c1	inactive	
COc1ccc(C(=O)NC2CCN(C(=S)Nc3ccccc3)CC2)cc1	inactive	
CCOC(=O)CNC(=O)/C(=C\c1ccc(F)cc1)NC(=O)c1ccccc1	inactive	
C=CCN(c1ccccc1C(=O)NCC(=O)OCC)S(=O)(=O)c1ccc(C)cc1	inactive	
COc1ccc(CN(Cc2ccc(OC)cc2)C(=O)c2cccs2)cc1	8.91 µM (active)	
Oc1c(C(c2ccccn2)N2CCOCC2)ccc2cccnc12 (centres undefined)	inactive	
O=C(CC1NCCc2ccccc21)Nc1cccc(Cl)c1 (centres undefined)	inactive	
CCOc1ccc(NC(=O)CC2C(=O)N(c3ccccc3)C(=O)N2CCOC)cc1 (centres undefined)	15.8 µM (active)	
CCOc1cccc(/C(O)=C2/C(=O)C(=O)N(CCOC)C2c2ccncc2)c1 (centres undefined)	inactive	
CC(=O)c1ccc(NC(=O)N[C@@H](Cc2ccccc2)C(=O)O)cc1	inactive	
N#Cc1ccc(Oc2ccc(C(F)(F)F)cc2NC(=O)c2ccc(F)cc2)cc1	inactive	
